We go through eight molecules from PubChem BioAssay (NCI).

Test systems include HT29 colon; SNB-75 CNS; SNB-19 CNS; U251 CNS; PC-3 prostate; SK-MEL-5 melanoma; UACC-62 melanoma; SK-MEL-2 melanoma; EKVX NSCLC; SN12C renal; UO-31 renal; TK-10 renal; ACHN renal; CAKI-1 renal; CCRF-CEM leukemia; MOLT-4 leukemia; SR leukemia; LOX IMVI melanoma; SK-MEL-28 melanoma; A498 renal.
What all share (assay): NCI-60 one-dose screen, 48 h (100 = growth as untreated, 0 = no growth, -100 = all killed)
What all share (settings): 10 µM unless noted

About 83,000 compounds went through this panel and 20% of them were active in at least one assay; those are over-represented in the sample as a whole.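 Treatment: one concentration, 48 hours, 96-well format. Scoring: percent growth, with anything below 10 considered active.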 A number with no mark means an inactive call. The source made the active and inactive calls.

With `COc1ccc(/C(=C2\O[C@@H]([C@H](O)CO)[C@H]3OC(C)(C)O[C@@H]23)c2cc(OC)c(OC)c(OC)c2)cc1O`, the growth with HT29 colon was 111%; in the assay on SNB-75 CNS, 55.9%; in the assay on SNB-19 CNS, 76.8%; in the assay on U251 CNS, 90.6%; in the assay on PC-3 prostate, 51.8%; with SK-MEL-5 melanoma, 74.3%. Besides, the growth in the assay on UACC-62 melanoma is 95.1%; in the assay with SK-MEL-2 melanoma it was 77.5%; with EKVX NSCLC, 97%; in the assay on SN12C renal it was 95.6%; in the assay on UO-31 renal, 90.1%; in the assay on TK-10 renal, 106%. The growth in the assay on ACHN renal was 78.5%; in the assay on CAKI-1 renal, 105%; in the assay on CCRF-CEM leukemia, 95.3%; in the assay with MOLT-4 leukemia, 78.1%; in the assay with SR leukemia, -13% (active).

Consider `COc1ccc(-c2csc(NC(=O)c3cc(O)c(O)c(O)c3)n2)cc1`, for which the growth in the assay on HT29 colon is 92.3%; in the assay with SNB-75 CNS, 58.8%; in the assay with SNB-19 CNS, 59.9%; in the assay on U251 CNS, 45.6%; in the assay with PC-3 prostate, 68.4%; in the assay with SK-MEL-5 melanoma, 51%. The growth in the assay on LOX IMVI melanoma was 50.6%; with SK-MEL-28 melanoma, 89.1%; in the assay with SK-MEL-2 melanoma, 71.4%; with SN12C renal it was 64.8%; in the assay on UO-31 renal it was 30.3%; in the assay on ACHN renal it was 36%. Besides, the growth with CAKI-1 renal was 38.6%; in the assay on A498 renal, 112%; in the assay on CCRF-CEM leukemia it was 18.5%; in the assay with MOLT-4 leukemia it was 28%; in the assay on SR leukemia, 14.5%.

With `CO[C@H]1CC(O[C@@H]2/C(C)=C/C[C@@H]3C[C@@H](C[C@]4(CC[C@H](C)[C@@H](C5CCCCC5)O4)O3)OC(=O)[C@@H]3C=C(C)/C(=N/O)[C@H]4OC/C(=C\C=C\[C@@H]2C)[C@]43O)O[C@@H](C)C1O` (stereo partly drawn), the growth in the assay on HT29 colon is -70.9% (active); in the assay with SNB-75 CNS, -90.4% (active); in the assay with SNB-19 CNS, -96.6% (active); in the assay on U251 CNS, -87.6% (active); in the assay with PC-3 prostate it was -80.4% (active); in the assay on UACC-62 melanoma, -93.4% (active). For the same molecule, the growth is -92.9% (active) with LOX IMVI melanoma; -87.3% (active) in the assay on SK-MEL-28 melanoma; -71.8% (active) in the assay on SK-MEL-2 melanoma; -85.9% (active) in the assay with EKVX NSCLC; -82.4% (active) with SN12C renal; -90.5% (active) with UO-31 renal. The growth is -90.4% (active) in the assay with TK-10 renal; -94.4% (active) in the assay with ACHN renal; -73.8% (active) with CAKI-1 renal; -96.2% (active) in the assay with A498 renal; -47.9% (active) in the assay on CCRF-CEM leukemia; -36.7% (active) in the assay with MOLT-4 leukemia.

In the case of `N#Cc1cccc(/C=C(/C(=O)c2ccccc2)c2ccccc2)c1`, the growth was 70.1% in the assay on HT29 colon; 69.4% in the assay on SNB-75 CNS; 83% in the assay with SNB-19 CNS; 60.1% with U251 CNS; 66.5% with PC-3 prostate; 49.3% with SK-MEL-5 melanoma. For the same molecule, the growth is 14.1% in the assay on LOX IMVI melanoma; 100% in the assay with SK-MEL-28 melanoma; 34.5% in the assay with SK-MEL-2 melanoma; 49.4% in the assay with SN12C renal; 49.3% with UO-31 renal; 45% in the assay with ACHN renal. In addition, the growth is 55.5% in the assay on CAKI-1 renal, 74.3% in the assay with A498 renal, 2.7% (active) with CCRF-CEM leukemia and 4.97% (active) in the assay with MOLT-4 leukemia.

Take `Cc1cc(C(=O)O)c(C)cc1C(=O)O`: the growth was 103% in the assay on HT29 colon; 97% in the assay on SNB-75 CNS; 107% in the assay on SNB-19 CNS; 109% in the assay on U251 CNS; 92.3% with PC-3 prostate; 99.9% in the assay on SK-MEL-5 melanoma. For the same molecule, the growth in the assay on LOX IMVI melanoma is 103%; with SK-MEL-28 melanoma it was 108%; in the assay on SK-MEL-2 melanoma, 104%; with EKVX NSCLC, 122%; with SN12C renal, 106%; in the assay with UO-31 renal it was 73.5%. The growth with TK-10 renal was 115%; in the assay on ACHN renal it was 112%; in the assay with CAKI-1 renal, 102%; in the assay on A498 renal, 103%; in the assay on CCRF-CEM leukemia it was 101%; in the assay on MOLT-4 leukemia, 87.7%. Besides, the growth with SR leukemia is 105%.

`Oc1ccc(Cc2ccc(O)c(C3CC(c4ccc(Cl)cc4)=NN3)c2)cc1C1CC(c2ccc(Cl)cc2)=NN1` (stereo not drawn): the growth with HT29 colon is 51%; in the assay with SNB-75 CNS, 36.1%; with SNB-19 CNS, 29.4%; in the assay on U251 CNS it was 12.7%; in the assay with PC-3 prostate it was 23.8%; with SK-MEL-5 melanoma, 24.4%. Also, the growth in the assay with UACC-62 melanoma was 36.3%; in the assay on SK-MEL-28 melanoma it was 57.7%; with EKVX NSCLC it was -6.4% (active); in the assay on SN12C renal, 24.9%; in the assay with UO-31 renal it was -22.4% (active); in the assay on TK-10 renal, 21%. Moreover, the growth with ACHN renal is 16.5%; in the assay with CAKI-1 renal, -49.4% (active); in the assay with A498 renal, 33.8%; in the assay with CCRF-CEM leukemia, 8.95% (active); in the assay with MOLT-4 leukemia, -5.34% (active); in the assay on SR leukemia, 3.43% (active).

For `CSc1ccc2c(c1)N(CCC1CCCCN1C)c1ccccc1S2` (stereo not drawn), the growth in the assay with HT29 colon is 21.6%; in the assay with SNB-75 CNS, 34.5%; with SNB-19 CNS it was 75.3%; in the assay on U251 CNS it was 34.3%; in the assay on PC-3 prostate it was 34.1%; in the assay on SK-MEL-5 melanoma it was 23.7%. Besides, the growth with LOX IMVI melanoma was 23.5%; in the assay on SK-MEL-28 melanoma, 81.7%; with SK-MEL-2 melanoma it was 88.6%; in the assay with EKVX NSCLC, 67.5%; in the assay with SN12C renal it was 48%; in the assay with UO-31 renal, 28.2%. The growth in the assay with TK-10 renal is 66.4%; with ACHN renal, 25.8%; with CAKI-1 renal it was 32.9%; in the assay with A498 renal it was 84%; in the assay on CCRF-CEM leukemia, 35.3%; in the assay with MOLT-4 leukemia, 40.5%. Moreover, the growth in the assay on SR leukemia is 14.2%.

On to `Cn1c(=O)c2c(nc(Br)n2CCC(=O)Nc2ccc(F)cc2)n(C)c1=O`, for which the growth was 96.3% in the assay on HT29 colon; 89.1% in the assay with SNB-75 CNS; 103% with SNB-19 CNS; 96.7% in the assay on U251 CNS; 95.9% in the assay with PC-3 prostate; 111% in the assay on SK-MEL-5 melanoma. The growth in the assay with LOX IMVI melanoma is 89.9%; in the assay on SK-MEL-28 melanoma, 112%; in the assay on SK-MEL-2 melanoma, 100%; in the assay on EKVX NSCLC, 108%; with SN12C renal, 106%; in the assay with UO-31 renal, 78.3%. Besides, the growth was 103% in the assay on TK-10 renal; 102% with ACHN renal; 93.7% in the assay on CAKI-1 renal; 98.2% with A498 renal; 99.5% with CCRF-CEM leukemia; 95.9% with MOLT-4 leukemia. For the same molecule, in the assay on SR leukemia, the growth was 107%.
